# Measured values taken from PubChem BioAssay AID463173 (ICCB-Longwood Screening Facility, Harvard Medical School, 2010).
# Out of some 52,000 compounds screened, about 4,300 (8.3%) were called active. The full list was thinned out, with actives kept by preference. Unmarked numbers belong to inactive results. No stated cut-off is given here; in the data, active means survival mostly below about 52% (no sharp cut-off); inactive means mostly above about 56%.
# Tested on: DeltatarO mutant
# Experiment: growth inhibition of S. aureus wild type versus tarO mutant, primary screen, teichoic acid synthesis inhibitors, RN4220, OD600 (AID 463173)
# Settings: OD600, 18 h, hits give low values, screened at 18.75 µg/mL (by protocol)
row,Compound,survival
1,COc1ccccc1Cn1cc(C(=O)c2ccc(Cl)cc2)c(=O)c2cc3c(cc21)OCCO3,83%
2,Cc1[nH]c2ccccc2c1Cc1nnc(SCC(N)=O)n1Cc1ccco1,99%
3,COc1ccc(N2CCN(CCCNC(=O)c3ccc4nc(Cc5ccccc5)oc4c3)CC2)cc1,93%
4,COc1ccc(N(Cc2cccs2)C(=O)COc2cccc(C)c2C)cc1,17% (active)
5,Cc1cccc(-c2nc3cc(NC(=O)c4ccc(OCC(C)C)cc4)ccc3o2)c1,113%
6,CC(=O)c1cccc(Nc2cc(C)nc3nc(Cc4ccccc4)nn23)c1,62%
7,COc1cc(CNC(=O)c2ccc3nc(CCc4ccccc4)oc3c2)cc(OC)c1OC,80%
8,Cc1ccccc1C(=O)Nc1nnc(S(=O)(=O)N(C)Cc2ccccc2)s1,75%
9,Cn1c2c(c(=O)n(C)c1=O)C(c1ccccc1[N+](=O)[O-])CC(=O)N2 (centres undefined),93%
10,COc1ccc(CNC(=O)c2ccc3nc(CCc4ccccc4)oc3c2)cc1,0% (active)
11,CN(C)CCCNc1cc(N2CCN(C3CCCCC3)CC2)c2noc3c2c1C(=O)c1ccccc1-3,51%
12,Cc1[nH]n2c(=O)cc(-c3ccc(Cl)cc3)nc2c1-c1ccccc1,3% (active)
13,COc1ccc(CNC(=O)C(=O)NCC(c2ccco2)S(=O)(=O)c2cccs2)cc1 (centres undefined),60%
14,CCOc1cccc(CNc2ccc(O)cc2)c1OCc1ccccc1Cl,68%
15,CCN(c1ccccc1)c1ncnc2c1cnn2-c1ccc(C)cc1C,55%
16,COc1ccc(-c2c3c(=O)n(C)c(=O)n(C)c3c3c(-c4ccc(C)cc4)nc4ccccc4n23)cc1,82%
17,CCC(=O)N1CCCc2cc(S(=O)(=O)N3CCC(C(=O)NC4CCC(C)CC4)CC3)ccc21 (centres undefined),123%
18,COc1ccc(NC(=O)c2cc(S(=O)(=O)N3CCCCC3)cn2C)cc1Cl,78%
19,Cc1c(C(=O)Nc2ccc(F)cc2)sc2nc[nH]c(=O)c12,122%
20,O=C(Oc1ccccc1-c1nc(-c2ccccc2)no1)c1ccccc1,85%
21,COc1ccc(C2CC(=O)Nc3c2c(=O)[nH]c2nc4ccccc4n32)cc1 (centres undefined),66%
22,COc1ccc(NS(=O)(=O)c2c(C)nc3scc(C)n3c2=O)cc1,90%
23,CCn1c(=O)n(CC2CCC(C(=O)NC(C)C)CC2)c(=O)c2sccc21 (centres undefined),85%
24,COc1cccc(NC(=O)C2CCCN(c3nnc(-n4c(C)ccc4C)s3)C2)c1 (centres undefined),79%
